Experimental data as given in PubChem BioAssay AID1572 (National Center for Advancing Translational Sciences (NCATS), 2009).
Inconclusive results are not listed. Active and inactive are the calls of the source. Calls come from the whole dose curve; as a rule, active = well fitted curve in either direction with a large enough effect; inconclusive = small, poorly fitted or top-dose-only effect; inactive = flat fitted curve, though single readings scatter.

Experiment: Total Fluorescence Confirmation Counterscreen for Inhibitors of the Interaction of Thyroid Hormone Receptor and Steroid Receptor Coregulator 2
Conditions: Texas Red total fluorescence, TRbeta/SRC2 FP artifact counterscreen; series mostly up to 92.2 µM; total fluorescence change, both ways: at the top concentration
Description: NIH Molecular Libraries Probe Production Network [MLPCN] NIH Chemical Genomics Center [NCGC] MLPCN Grant: DK058080 Assay Provider: R. Kip Guy, St. Jude Children's Research Hospital NCGC Assay Overview: Thyroid receptor (TR) regulates many homeostatic processes including basal metabolism, cardiovascular function, body weight, and lipid trafficking. TR modulators are potential therapeutics for obesity and hyperlipidemias but current thyroid analogs have undesirable side effects, particularly cardiac stimulation. To identify inhibitors that specifically prevent the interaction of TR with the steroid receptor coregulator 2 (SRC2), a fluorescence polarization assay was screened. This assay detects interaction of the ligand-binding domain of human TRbeta with a Texas Red labeled SRC2 peptide, corresponding to a 20 amino acid region of the nuclear receptor interaction domain (Arnold et al., 2006). Total fluorescence (555 nm excitation and 632 nm emission) was measured to identify potential fluorescent and light absorbing compounds. Such compounds may be artifacts that interfere with the fluorescence polarization assay. This assay is a confirmation assay for AID 1479. Arnold, L. A.; Estebanez-Perpina, E.; Togashi, M.; Shelat, A.; Ocasio, C. A.; McReynolds, A. C.; Nguyen, P.; Baxter, J. D.; Fletterick, R. J.; Webb, P.; Guy, R. K. A high-throughput screening method to identify small molecule inhibitors of thyroid hormone receptor coactivator binding. Sci STKE 2006, p 13.
NCGC Assay Protocol Summary: For screening, 5 uL/well 0.6 uM TRbeta and 20 nM SRC2 Texas Red in protein buffer (20mM Tris hydrochloride, 100mM NaCl, 10% glycerol, 1mM EDTA, 0.01% NP-40, 1mM DTT, 1uM T3 and 5% DMSO) was dispensed into black solid 1536-well plates (Grenier) using a solenoid-based dispenser. Following transfer of 23 nL compound or DMSO vehicle by a pin tool, the plates were centrifuged 15 s at 1000 RPM and incubated 5 hr at ambient temperature. The plates were read by an Envision (Perkin Elmer) to detect fluorescence polarization of SRC2 Texas Red (555 nm excitation and 632 nm emission). Data were normalized to unbound (all components except TRbeta) and bound SRC2 Texas Red controls. Total fluorescence (TF) was calculated as follows: TF = S + 2P where S and P are fluorescence readings in the parallel and perpendicular channels, respectively. In this assay, we provide % activity data for each concentration as well as potencies for the active compounds.

| SMILES | total fluorescence change, both ways | outcome |
| --- | --- | --- |
| CCCCCn1c(N)c(C(=O)NCc2cccs2)c2nc3ccccc3nc21 | 6.05% (inactive) | – |
| CCn1nc(-c2cccs2)nc2c(=O)n(C)c(=O)nc1-2 | -0.774% (inactive) | – |
| Cc1[nH]n(-c2ccccc2)c(=O)c1C(c1ccc([N+](=O)[O-])cc1)c1c(C)[nH]n(-c2ccccc2)c1=O | -23.2% (inactive) | – |
| COP(=S)(OC)Oc1ccc([N+](=O)[O-])cc1 | 8.92% [at 184 µM] (inactive) | – |
| O=C(O)CC1OCC=C2CN3CCC45C6=CC(=O)C(=O)C([N+](=O)[O-])=C6NC4C1C2CC35 (stereo unspecified) | – | inactive |
| CN1CC[C@@]2(C)c3cc(O)ccc3N(C)C2O1 (stereo partly specified) | 1.51% [at 184 µM] (inactive) | – |
